Test results taken from the supplement of paper PMC10681739.

The sequences below were run against T1, ETS1 (UniProt P14921) (assay: ETS1 binding intensity (PBM fluorescence) in presence of RUNX1, normalised to ETS1-only experiment (arbitrary fluorescence units); higher = stronger binding). Details: ETS1 concentration 1 nM; RUNX1 concentration 25 nM.
T1 sequence: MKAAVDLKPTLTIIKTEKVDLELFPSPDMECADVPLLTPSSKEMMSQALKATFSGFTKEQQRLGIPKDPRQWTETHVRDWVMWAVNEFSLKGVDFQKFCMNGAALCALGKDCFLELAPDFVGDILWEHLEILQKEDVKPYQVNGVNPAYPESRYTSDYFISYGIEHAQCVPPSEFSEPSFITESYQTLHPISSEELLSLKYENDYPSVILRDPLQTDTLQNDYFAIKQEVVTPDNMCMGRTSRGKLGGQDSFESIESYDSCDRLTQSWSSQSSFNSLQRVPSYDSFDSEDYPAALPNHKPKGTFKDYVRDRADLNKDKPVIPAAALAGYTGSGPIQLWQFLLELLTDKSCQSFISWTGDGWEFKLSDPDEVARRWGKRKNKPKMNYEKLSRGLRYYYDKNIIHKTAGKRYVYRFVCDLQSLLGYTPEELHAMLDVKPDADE
Method: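 Cooperative genomic-context PBM: 36-bp genomic probes with neighbouring ETS1 and RUNX1 sites, double-stranded on Agilent 4x180k arrays. Full-length recombinant human ETS1 (1 nM) was incubated alone or with RUNX1 (25 nM) and detected with anti-ETS1 antibody plus Alexa488 secondary. Value is the median fluorescence intensity over 4 replicate spots; the ETS1+RUNX1 data were normalised to the ETS1-only data using probes without RUNX1 sites. The 36-bp variable region sits on the array probe with constant linker/primer flanks that are not printed.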

Row | Sequence | ETS1 binding intensity
1 | GGCCCCTGCTTCCGGGTGTGACGCGAACCGCGGGCA | 1050
2 | GTGCAGGCAATGAGGATGTTGTGGGGGAGACAGGGA | 732
3 | GACACCCCACACCGGAAACCTCAGACAGTCCTCAGC | 4680
4 | CTTTGCAGGAAGCTGGGGTTCACCCACAGCCTTGTT | 857
5 | GCGCACACATGCTTCCTGTGGTGACTGGGCGCTTCA | 512
6 | GAAACAATTTCCTGTACCTCTGTGGTAAAAATGATA | 1650
7 | CCTGGTCCGGAAGCGCTGTCCCCGCCTCCCGCATAG | 2430
8 | AAGGCAAACAGGAAATCATAACCACAAACCAGGAAC | 25500
9 | TCTCCCGGAACTGCTCCTTCACCATGATGACCGCTG | 542
10 | TGGGATTCTCACTTCCGATCAGCGGTCCTGAACCCG | 622
11 | AGGGCGCCGCTTCCGGGAGCCCGCAAGCGGCCTCCG | 715
12 | GAGCAGGAAGCACCCCCAGCACAGGCCTGCGGTGAG | 1350
13 | ATTCCTAGAGAGGAAATGCGGGCTCAGGGTGTCGGC | 1560
14 | CTCTTCAGCAGGAAATGATGTGGTAAAACAGGGTTA | 10100
15 | CGTTTCCTGTCTGGGACTGCGCCCACGCGGTCACGT | 922
16 | CTGCGTCCCGGAAGGAGCGAGCTTGCGGAGCGTGAA | 542
17 | GCTAAAGGAAGCTCTGTACAGCTGTGGTAAGGTGGC | 792
18 | GCCTGTCGCAGGAACGGAAGTGGTTACGGCCCTAGT | 19800
19 | TCAAGAAAACAGGAAACTCTCAAAACCAAGTTCTGA | 1830
20 | ACGGGGAAGAACGGAAGTGGTTTCCATGATGGTCTG | 9080

Row | Sequence | ETS1 binding intensity
21 | CTCAGCTCCGCGGAAGTTGCGGTAAGTGGAGCTTTG | 8730
22 | TTATTTCCGGTGTTGATCTTTTTAGTGGTACCAGGC | 3640
23 | CTCCTGAGGAAGTAGTTACAGACACCACAGCGGAGG | 491
24 | GTGCAGACAGGAAATAGCTGCTCTGCGGCAGCCCGA | 6350
25 | GCGAGGAGACAACTTCCTTTTGTGGTCTGACCCTGG | 1590
26 | AAACCAGAGAGGAAGTGGCACCACATGGCCAGACTG | 2150
27 | GGGAGGTGTCCAGGAAGTGGTTGGAGAGTCTGGTCT | 3340
28 | GTGGCGGGGCGGAAGTTCACATGTGTGGTATGTAGA | 5000
29 | ACTACAGGAGGAAACTACAGCCTAAACCACATGCAA | 1010
30 | GGTTTTGGTAGGAAGGAAAGTGGTTTTCATAGGAAG | 598
31 | AGGGAAGCAGGAAGTGACTGCGGGAGTGGAGCCGGC | 3540
32 | AGGCCGCCTACAGGATGTTGGAAACCACAGGGCCCG | 29100
33 | AGCTTGCCGGAAGCTGGTTGTTCGCTGCGGCGACCA | 4380
34 | GAGGGCTGCTTCCTGCTCTGTGGAGGCCGCAGCGGG | 594
35 | GCTTGTCTTCCGGTTTCGTCGCCGCCGCAGGCGCAC | 1880
36 | AGAAGCTGCACCCGGAAATGAAACCACCAGGACCTC | 9310
37 | TCCGGAAGTCGGAGGAACACCCCAGCCGCCGCAGCC | 2010
38 | TCTGTTCTTCCTTTTCCTGTGCGGTGTGCCCCAAAC | 722
39 | TTTCTCTTCCTGTTTCCACCCTGACCACAGCCAGCT | 1350
40 | ACTCCAGAGGAAGTGGCAAGACGAGCGCGGTAACGG | 1560
